Measurements from PubChem BioAssay AID886 (National Center for Advancing Translational Sciences (NCATS), 2007).
“And” between values parts separate entries of the source, which are not always exact repeats. Identical values can stand only once. About 2,500 (3.4%) of roughly 73,000 compounds were called active. A call without a number means that no potency is given here. About 7% were inconclusive and are not listed. The call rests on the fitted dose curve; in most records, active means well fitted inhibition curve with a large enough effect; inconclusive means small, poorly fitted or top-dose-only effect; inactive means no such curve, though single readings can be large or run the other way. This excerpt belongs to a sample that is enriched for actives.

These compounds were tested against 3-hydroxyacyl-CoA dehydrogenase type-2 (Homo sapiens) (UniProt Q99714) (assay: qHTS Assay for Inhibitors of HADH2 (Hydroxyacyl-Coenzyme A Dehydrogenase, Type II)). Conditions: recombinant HADH2, NADH fluorescence, beta-hydroxybutyryl-CoA; series mostly up to 57.1 µM.
In short: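 NADH fluorescence (ex 360/em 450 nm) read every 30 s for 4 min; activity taken as last-minus-first time point difference. Enzyme 20 nM, NAD+ 1 mM, beta-hydroxybutyryl-CoA 90 uM, pH 9.0 Tris buffer.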
Further: nearly all actives have a fitted effect of over 60% in size.
Potency means the concentration at half of the fitted maximal effect.

Chain of 3-hydroxyacyl-CoA dehydrogenase type-2 (Homo sapiens) (Q99714 whole entry, looked up): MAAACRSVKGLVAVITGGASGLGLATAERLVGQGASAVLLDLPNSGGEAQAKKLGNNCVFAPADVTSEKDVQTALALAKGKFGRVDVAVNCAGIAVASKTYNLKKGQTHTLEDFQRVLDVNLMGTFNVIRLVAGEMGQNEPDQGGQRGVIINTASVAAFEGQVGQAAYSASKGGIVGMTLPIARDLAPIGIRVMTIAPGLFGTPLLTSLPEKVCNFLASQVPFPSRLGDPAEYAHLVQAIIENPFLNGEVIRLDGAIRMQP
Chain of 3-hydroxyacyl-CoA dehydrogenase type-2 (Homo sapiens) (Q99714 whole entry, looked up): as above

Row | SMILES | Potency | activity change, negative = inhibition
1 | COC(=O)[C@@H]1[C@H]2C[C@H]3c4[nH]c5cc(OC)ccc5c4CCN3C[C@@H]2C[C@@H](OC(=O)c2cc(OC)c(OC)c(OC)c2)[C@@H]1OC | inactive | 
2 | COc1ccc(-c2nc3cnc(Oc4ccccc4)nc3n(Cc3cccs3)c2=O)cc1 | inactive | 
3 | COCCCn1c2nc3ccccc3nc2c2c(=O)n(Cc3ccc(Cl)cc3)c(C)nc21 | inactive | 
4 | C[C@]1(C(=O)NCCc2c[nH]c3ccccc23)C=C[C@@H](Cc2ccccc2)N1C(=O)c1ccccc1 | inactive | 
5 | N[C@@H](C(=O)O)c1ccc(P(=O)(O)O)cc1 | inactive | 
6 | CCOC(=O)N/N=C1/C[C@@H](O)[C@@H](O)[C@@H]2[C@@H]3C(=O)N(CC)C(=O)[C@H]3CC[C@H]12 |  | 11.3% [at 11.4 µM] (inactive)
7 | O=C(c1ccc(F)cc1)C1CCN(CCCCc2ccccc2)CC1 | inactive | 
8 | Cc1cccc(-n2ncc3c(N4CCc5ccccc54)ncnc32)c1 | 3.16 µM (active) | 
9 | O=c1[nH]c(-c2ccccc2)c(-c2ccccc2)[nH]1 | 3.16 µM (active) | 
10 | c1ccc(CSc2nnc(-c3ccco3)c(-c3ccco3)n2)cc1 | 5.01 µM (active) | 
11 | O=C(O)c1nccnc1C(=O)Nc1ccc(Br)cn1 | inactive | 
12 | Fc1ccc(-c2nnc(CSc3nnc(-c4ccc5c(c4)OCO5)o3)o2)cc1 | inactive | 
13 | c1ccc2sc(SCCSc3nc4ccccc4s3)nc2c1 |  | 16.5% [at 11.4 µM] (inactive)
14 | Cc1csc(NC(=O)NC2(C(F)(F)F)Oc3ccccc3O2)n1 | 2 µM (active) | 
15 | O=C(O)c1ccc(-n2cccc2)cc1O | inactive | 
16 | CC(N)=NCc1cccc(CN)c1 | inactive | 
17 | C#CCC(C(=O)OC)(C(=O)OC)C(C[N+](=O)[O-])c1ccccc1 (stereo not given) |  | 1.44% [at 11.4 µM] (inactive)
18 | c1ccc2[nH]c(NCCN3CCOCC3)nc2c1 | inactive | 
19 | Cc1csc(NC(=O)CN2CCCCCC2)n1 | inactive | 
20 | Oc1c(Cl)cc(Cl)c(Cl)c1Cc1c(O)c(Cl)cc(Cl)c1Cl | 7.94 µM (active) | 
21 | O=c1[nH]c(=O)c2nc3ccccc3nc2[nH]1 | inactive | 
22 | O=C(O)COc1c(Cl)cc(Cl)c2cccnc12 |  | 7.63% [at 11.4 µM] (inactive)

Row | SMILES | Potency | activity change, negative = inhibition
23 | CCN(Cc1ccncc1)C(=O)[C@@H](CO)c1ccccc1 | inactive | 
24 | Cc1nc2cnc(N3CCN(C)CC3)nc2n(C[C@H]2CCCO2)c1=O | inactive | 
25 | C[C@@H]1CC[C@H]2[C@H](C)[C@H]3[C@H](C[C@H]4[C@@H]5CC=C6C[C@@H](O)CC[C@@]6(C)[C@@H]5C[C@@H](O)[C@]34C)N2C1 |  | -8.91% [at 11.4 µM] (inactive)
26 | CN(C)CCCNC(=O)c1ccc2[nH]c3ccccc3c2c1 | 25.1 µM (active) | 
27 | COC(=O)C1(C)C=CCN1C(=O)c1ccccc1 (stereo not given) | inactive | 
28 | COC(=O)C1=C(C)N(Cc2ccccc2)C2=C3C(=O)N(c4ccccc4)C(=O)C3[C@@](O)(C(=O)OC)C(=O)N2C1c1ccccc1 (stereo not given in full) |  | 10.1% [at 11.4 µM] (inactive) and 2.48% [at 11.4 µM] (inactive)
29 | CCN1C(=O)/C(=C\N2CCN(c3cccc(Cl)c3)CC2)SC1=S | inactive | 
30 | O=C1C(c2ccccn2)=[N+]([O-])c2ccccc21 | inactive | 
31 | Cc1nc(C)c(C(=O)Nc2cccc(C)c2C)o1 | 10 µM (active) | 
32 | CCOCCCNC(=O)c1c[nH]c2cc(C)ccc2c1=O | inactive | 
33 | CCCC(=O)Nc1cccc(-c2cn3ccsc3n2)c1 | inactive | 
34 | CC(C)NC[C@H](O)c1ccc2ccccc2c1 | inactive | 
35 | O=C(O)c1cccc(S(=O)(=O)NCCO)c1 |  | -11.5% [at 11.4 µM] (inactive)
36 | O=c1c(-c2ccc(F)cc2)nc2cncnc2n1-c1ccccc1 | inactive | 
37 | O=C(Nc1nc(-c2ccncc2)cs1)C1COc2ccccc2O1 (stereo not given) | 1 µM (active) | 
38 | O=c1c(-c2cc(F)cc(F)c2)nc2cnc(Oc3ccccc3)nc2n1C[C@H]1CCCO1 | inactive | 
39 | CCN1C(=O)/C(=C2/Sc3ccccc3N2CCCS(=O)(=O)O)SC1=S | 20 µM (active) | 
40 | O=c1nc2s/c(=C\c3ccco3)c(=O)n2nc1Cc1ccccc1 | 7.94 µM (active) | 
41 | Cc1c(C(=O)N2CCOCC2)[nH]c2ccc(OCc3ccccc3)cc12 | inactive | 
42 | O=C(c1ccco1)N1CCC2(CC1)CN(c1ncccn1)C2 | inactive | 
43 | O=C(O)/C(=C/c1c(C(=O)O)[nH]c2cc(Cl)cc(Cl)c12)c1ccccc1 | inactive | 
44 | CCCCCCCCCCCC(=O)O | inactive | 

Row | SMILES | Potency | activity change, negative = inhibition
45 | CC(=O)Nc1ccc(-c2cn3cccnc3n2)cc1 | 15.8 µM (active) | 
46 | CCS(=O)(=O)N(C)[C@@H]1c2cc(C#N)ccc2OC(C)(C)[C@H]1O | inactive | 
47 | CCC[C@@H]1C[C@@]1(CCC)C(NS(=O)(=O)c1cccc2cccnc12)c1ccc(Cl)cc1 (stereo not given in full) | inactive | 
48 | CN1CCN2c3ccccc3Cc3ccccc3[C@@H]2C1 | inactive | 
49 | COc1c(C)c2c(c(O)c1C/C=C(\C)CCC(=O)O)C(=O)OC2 | inactive | 
50 | CCOc1nc(OCC)nc(-n2cc(-c3ccccc3)nn2)n1 | inactive | 
51 | CCOC(=O)Cc1csc(NC(=O)Nc2ccccc2)n1 | inactive | 
52 | O=C(O)c1ccc(Cl)c(S(=O)(=O)Nc2ccccc2Cl)c1 | inactive | 
53 | O=C(COC(=O)c1ccc(Oc2ccccc2)cc1)Nc1nnc(-c2ccccc2)o1 | inactive | 
54 | c1coc(-c2nc3nc4ccccc4n3nc2-c2ccco2)c1 | inactive | 
55 | COc1ccc(-c2nnc(SCC(=O)c3cccs3)o2)c(OC)c1 | inactive | 
56 | COC(=O)C1(Cc2ccccc2)C=C2C(=C(C)C(=O)C2C)CN1 (stereo not given) | inactive | 
57 | COc1ccc(-n2ncc3c(N4CCc5ccccc54)ncnc32)cc1 | 31.6 µM (active) | 
58 | CCCCC[C@H](O)CCCC(=O)O | inactive | 
59 | CC(=O)Nc1cccc(-c2cnc3ccccc3n2)c1 | inactive | 
60 | Cc1cc(C)cc(N)c1 | inactive | 
61 | Cc1ccccc1NC(=O)c1ccccc1 | inactive | 
62 | COc1ccc(-n2c(C)cc(C(=O)CSc3nnc(-c4cccs4)o3)c2C)cc1 | inactive | 
63 | C=CC(=O)OCCOCCOCCOCCOC(=O)C=C | inactive | 
64 | COc1cc(NC(=O)N2CCOCC2)cc(OC)c1 | inactive | 
65 | Cc1cccc(NC(=O)CSc2nc3c(c(=O)[nH]2)CCC3)c1C | inactive | 
